Measured values published in PubChem BioAssay (NCI).
About 83,000 compounds went through this panel and 20% of them were active in at least one assay; those are over-represented in the sample as a whole.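 Single-dose data. Exposure time 48 hours. Values below 10 considered active.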 The source made the active and inactive calls.

The molecules below were run on IGROV1 ovarian (assay: NCI-60 one-dose screen, 48 h (100 = growth as untreated, 0 = no growth, -100 = all killed)). Conditions: 10 µM unless noted.
Description: Growth inhibition of the IGROV1 human tumor cell line is measured as a screen for anti-cancer activity. Cells are grown in 96 well plates and exposed to the test compound for 48 hours. Compounds are tested at a single concentration, which is 10^-5 M for most compounds. The reported endpoint is percent growth (GI% or GIPRCNT), where numbers from 0 - 100% represent growth inhibition, and numbers from -100% - 0 represent cell death. For example, a value of 40 represents 60% growth inhibition. A value of 0 means no net growth occurred over the course of the experiment. A value of -40 indicates 40% of cells at the beginning of the experiment died by the end of the experiment. A value of -100 means all cells are dead at the end of the experiment.
NCI-60 Human Tumor Cell Lines Screen was performed using the standard one-dose NCI protocol, which is described in more detail at https://dtp.cancer.gov/discovery_development/nci-60/default.htm.
Compounds with GIPRCNT values below 10 were considered active. Activity score was based on GIPRCNT using the following formula: […]
Score is 0 for GIPRCNT values of 100 or above, 50 for GIPRCNT values of 0, and 100 for GIPRCNT values of -100.

Row | SMILES | growth
1 | C#CCOc1cccc(/C(N)=N/C(N)=N/c2nc3ccccc3s2)c1 | 65.7% (inactive)
2 | N#Cc1nc(-c2ccccc2)oc1N1CCC(C2(C(F)(F)F)N=N2)CC1 | 108% (inactive)
3 | NCCNC(=O)c1cccc(COc2ccccc2NC(=O)c2cc(Cl)c(Cl)[nH]2)c1 | 94.6% (inactive)
4 | CCC(=C(c1ccc(OCCN2CCCCCC2)cc1)c1ccc(OCCN2CCCCCC2)cc1)c1ccc(Cl)cc1 | 2.76% (active)
5 | NNc1nnc2nc(Nc3ccccc3)nc(Nc3ccc(S(N)(=O)=O)cc3)n12 | 98.3% (inactive)
6 | NC1CC2(CCN(c3cnc(C(=O)Nc4cc(F)cc5cccnc45)cn3)CC2)C1 | 64.8% (inactive)
7 | COc1ccc2sc(NC(=O)CCCCCCNC(=O)C(O)(O)C(F)(F)F)nc2c1 | 0.233% (active)
8 | CCOC(=O)C1=C(C)NC(C)=C(C(=O)OC(C)C)C1c1cccc(C#N)c1 (stereo not given) | 103% (inactive)
9 | CC1=C(C)C(=O)C(Nc2cccc(C(=O)OC(C)(C)C)c2)=CC1=O | 72.9% (inactive)
10 | CCc1cc(OC(=O)N2CCC(N3CCCCC3)CC2)ccc1Nc1cc(-c2ccc(-n3cccn3)cc2)[nH]n1 | 56.9% (inactive)
11 | O=C(CCCCCCN1CC(=O)N2[C@@H](c3cccs3)c3[nH]c4ccccc4c3C[C@H]2C1=O)NO | 94.3% (inactive)
12 | OCC(Nc1ncnc2ccc(-c3cnc4cnccn34)cc12)c1ccccc1 (stereo not given) | 39.1% (inactive)
13 | CN1CCN(c2ccc(C(=O)/C=C/c3cc(F)cc(C(F)(F)F)c3)cc2)CC1 | 77.9% (inactive)
14 | Cc1cc(C)cc(NC2=C(Cl)C(=O)c3nc(C)ccc3C2=O)c1 | -62.1% (active)
15 | CSc1ccc(/C(=N/N=C(N)N)c2ccc(F)cc2)cc1 | 39.9% (inactive)
16 | CS(=O)(=O)c1nccc(-c2c(-c3cccc(OCc4ccc(Cl)c(C(F)(F)F)c4)c3)nc3sccn23)n1 | 34.1% (inactive)
17 | CC(C)=CCC[C@](C)(O)[C@H]1CC[C@]2(C)[C@@H]1CC[C@@H]1[C@@]3(C)CC[C@H](N)C(C)(C)[C@@H]3CC[C@]12C | 93.3% (inactive)
18 | CN1CCN(c2ccc(Nc3nc(NCCCNS(=O)(=O)c4ccccc4)c4sccc4n3)cc2)CC1 | 79.7% (inactive)
19 | Clc1cccc(/C=N/Nc2nc(N/N=C/c3cccc(Cl)c3)nc(N3CCOCC3)n2)c1 | 50.7% (inactive)
20 | COc1ccc(/C=N/NC(=O)CSc2nc(-c3cnccn3)cc(-c3cccs3)c2C#N)cc1 | 90.7% (inactive)

Row | SMILES | growth
21 | O=C(/C=C/c1csc(Br)n1)NO | 16.7% (inactive)
22 | CN1CCC[C@]2(C)[C@H]3CC[C@@H]4[C@@H]5[C@H]6OC[C@@]5(CCC6(C)C)CC[C@@]4(C)[C@]3(C)CC[C@H]2C1(C)C | 77.8% (inactive)
23 | N#Cc1c(-c2ccc(F)cc2)cc(-c2c[nH]c3ccccc23)nc1-c1c[nH]c2ccccc12 | 102% (inactive)
24 | N#Cc1nc(-c2ccc(Cl)cc2)oc1N1CCC(S(=O)(=O)N2CCOCC2)CC1 | 90.5% (inactive)
25 | CCOC(=O)c1c(NC(=O)c2ccc(C(F)(F)F)cc2)sc2c(CN3CCN(C)CC3)c(O)ccc12 | -82.7% (active)
26 | Cn1ncc2c(C(=O)c3ccc(F)cc3)nc(C(C)(C)C)nc21 | 103% (inactive)
27 | CCN(CC)CCOc1ccc(C(=C(C)Cc2ccc(OC)cc2)c2ccc(OCCN(CC)CC)cc2)cc1 | 68.9% (inactive)
28 | CNC(=O)c1cc(N2CCc3cc(NC(=O)Nc4ccc(N5CCOCC5)c(C(F)(F)F)c4)ccc32)ccn1 | 37.3% (inactive)
29 | N#Cc1c(-c2cccs2)cc(-c2cnccn2)nc1SCC(=O)N/N=C/c1ccccc1 | 61.9% (inactive)
30 | COc1ccc(C2C(C#N)=C(/N=C/c3ccc(Cl)cc3)Oc3c2sc2c(C)cccc32)cc1 (stereo not given) | 23.6% (inactive)
31 | CC1(C)CC[C@]2(C(=O)O)CC[C@]3(C)C(=CC[C@@H]4[C@@]5(C)CC[C@H](NOCCCN)C(C)(C)[C@@H]5CC[C@]43C)[C@@H]2C1 | 99.3% (inactive)
32 | C#C[C@]1(O)CC[C@H]2[C@@H]3CC=C4c5sc(Nc6cccc(F)c6)nc5CC[C@]4(C)[C@H]3CC[C@@]21C | 49.8% (inactive)
33 | N#CC1=C2NCCCNc3oc(nc3C#N)Cc3ccccc3CC(=N1)O2 | 93.4% (inactive)
34 | Cc1csc(/N=C(N)/N=C(\N)c2cccs2)n1 | 101% (inactive)
35 | CC(=C(c1ccc(OCCN(C)C)cc1)c1ccc(OCCN(C)C)cc1)c1ccc(Cl)cc1 | -76.8% (active)
36 | Cc1nc(N)sc1-c1csc(Nc2ccc(C(F)(F)F)cc2)n1 | 18.9% (inactive)
37 | CC(=C(c1ccc(OCCN2CCCC2)cc1)c1ccc(OCCN2CCCC2)cc1)c1ccc(Cl)cc1 | -50.7% (active)
38 | CC1=C(C)C(=O)C(Nc2ccc3c(c2)OCO3)=C(Br)C1=O | 90.9% (inactive)
39 | Cc1ccc(OCc2occc2C(=O)N2CCOCC2)cc1 | 104% (inactive)
40 | COc1ccc(-c2nc(C#N)c(N3CCC(S(=O)(=O)N4CCOCC4)CC3)o2)cc1 | 93% (inactive)
